Where “and” joins values, the source holds several entries; their conditions need not be identical. Equal entries are not always repeated. Inconclusive results are not listed. Calls of active or inactive are those of the source. Unless noted, the call rests on the fitted dose curve; in most records, active means well fitted curve in the direction sought with a large enough effect; inconclusive means small, poorly fitted or top-dose-only effect, or another doubt; inactive means no such curve, though single readings can be large; an effect the other way counts as inactive or inconclusive.
Legend:
[1] = Cell Viability - BJ (AID 421; calls by dose curve;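 further: potency means the concentration at half of the fitted maximal effect; cells exposed to compound for 40 hours at 37 °C before readout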); settings: BJ fibroblast viability, qHTS
Outline: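 Cytotoxicity as drop in intracellular ATP (CellTiter-Glo, 20 min RT) after 40 hr compound exposure of BJ fibroblasts at 37 °C. Titrations scaled between DMSO and 100 uM tamoxifen, Hill-fitted for AC50.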

[2] = Cell Viability - MRC5 (AID 434; calls by dose curve;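 further: potency means the concentration at half of the fitted maximal effect; potency reflects cytotoxicity seen as loss of intracellular ATP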); settings: MRC5 lung fibroblast viability, qHTS
Outline: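 Decrease in intracellular ATP, quantified by luciferase light output, reflects compound toxicity toward MRC5 cells exposed for 40 hr in complete culture medium. Concentration-response curves, scaled between DMSO and 100 uM tamoxifen, gave AC50 values.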

[3] = biological target: Mitogen-activated protein kinase 10 (Mus musculus) (UniProt Q61831); test: JNK3 AlphaScreen Assay (AID 530; active means well fitted curve in either direction with a large enough effect, not every such curve was filed as active;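 further: kinase came from lysate of stimulated human HepG2 cells; signal reports phosphorylation of biotinylated GST-cJun 1-79 at Ser73 with 10 µM ATP; on the % scale 0 is the no-effect control and ±100 the full control effect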); settings: JNK3 lysate, c-Jun phosphorylation; series mostly up to 57.1 µM
Outline: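 Phosphorylation of biotinylated GST-cJun(1-79) at Ser73 is measured by AlphaScreen proximity luminescence. Enzyme is JNK3 in HepG2 lysates activated with interleukin-1beta and tumor necrosis factor alpha; ATP is 10 uM final.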

[4] = Cell Viability - Renal Proximal Tubule (AID 545); settings: renal proximal tubule cells viability; activity change, negative = cytotoxicity: at 91.7 µM (top of the series) unless noted; further: nearly all actives have a fitted effect of over 40% in size; further: potency means the concentration at half of the fitted maximal effect;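 on activity change, negative = cytotoxicity: 0% = DMSO only and -100% = 100 µM tamoxifen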
Outline: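 Luminescent ATP signal (CellTiter-Glo) served as the viability read-out after 40 hr compound exposure of freshly isolated rat proximal tubule cells at 37 °C. Concentration-dependent ATP loss was fitted with the Hill equation to give AC50.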

[5] = Cellular Toxicity (caspase-3) HUV-EC-C (AID 656); settings: HUV-EC-C cells, caspase-3 activation (apoptosis), vehicle = 0, 100 µM tamoxifen = 100%; series mostly up to 92.2 µM;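 further: 0% = DMSO basal and 100% = 100 µM tamoxifen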
Outline: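 qHTS; HUV-EC-C, 1000 cells/well; 5 hr settle, 16 hr cmpd, 37°C; Caspase-Glo 3/7, 20 min RT; luminescence. Norm: DMSO = 0%, tamoxifen 100 uM = 100%. Hill-fit AC50.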

[6] = Cellular Toxicity (caspase-3) N2a (AID 665); settings: N2a cells, luminescence, normalized: DMSO 0%, 10 µM staurosporine 100%; series mostly up to 92.2 µM;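 further: compound exposure lasted 16 h at 37 °C before readout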
Outline: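 Caspase-3/7 activation, measured as increased luminescence from aminoluciferin release, is quantified in mouse N2a cells exposed to compounds for 16 h. Values are normalized to DMSO and 10 uM staurosporine, with AC50 derived by Hill modelling.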

[7] = Cellular Toxicity (caspase-3) Renal Proximal Tubule (AID 667); settings: renal proximal tubule cells; at 91.7 µM (top of the series) unless noted;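 further: cells exposed to compound for 16 hours at 37 °C before detection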
Outline: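 AC50 derived by standard Hill fit of concentration-response data, normalized between DMSO basal and 10 uM staurosporine as 100% stimulation. Cells: primary rat kidney proximal tubule, 16 h treatment at 37 °C.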

[8] = MultiTox-Fluor Cytotoxicity Assay - LYMP1-003 - Live Cells (AID 962); settings: LYMP1-003 lymphoblastoid cells, MultiTox-Fluor live-cell protease fluorescence; series mostly up to 92.2 µM; further: potency means the concentration at half of the fitted maximal effect
Outline: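 Acute cytotoxicity is scored as a drop in live-cell protease activity in human lymphoblastoid LYMP1-003 cells after 16 hr compound exposure at 37 C. AC50 values come from Hill-equation modelling of concentration-response data.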

[9] = Cell Viability - LYMP2-003 (AID 965); settings: LYMP2-003 lymphoblastoid cell viability; series mostly up to 92.2 µM;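 further: cells exposed to compounds for 24 h before reading; nearly all actives have a fitted effect of over 50% in size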; further: potency means the concentration at half of the fitted maximal effect;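 on activity change, negative = cytotoxicity: 0% = DMSO only and full effect = 92 µM tetraoctylammonium bromide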
Outline: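 Seed 2500 lymphoblastoid cells/well; incubate 5 hr, 37 C; add compounds; incubate 24 hr, 37 C; add CellTiter-Glo, 30 min RT; read luminescence. AC50 from Hill fit.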

[10] = Cell Viability - LYMP2-008 (AID 980); settings: LYMP2-008 lymphoblastoid cell viability, qHTS; series mostly up to 92.2 µM; further: nearly all actives have a fitted effect of over 60% in size; further: potency means the concentration at half of the fitted maximal effect;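 on activity change, negative = cytotoxicity: cells exposed to compound for 24 h at 37 °C; on the % scale 0 is the no-effect control and ±100 the full control effect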
Outline: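 Cells seeded at 2500/well and rested 5 hr at 37 C; compounds added over a concentration range and incubated 24 hr at 37 C; CellTiter-Glo added, 30 min at room temperature; luminescence read and AC50 fitted with Hill model.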

[11] = qHTS assay for environmental chemicals that activate the Aryl hydrocarbon Receptor (AhR) signaling pathway (AID 651777); settings: 1A2-DRE human hepatoma cells, luciferase, 24 h; activation: stronger effect = higher value; further: nearly all actives have a fitted effect of over 15% in size; further: potency means the concentration at half of the fitted maximal effect; on activation: % of control where 0% means no effect
Outline: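 Stable CYP1A2 promoter/DRE-luciferase human hepatoma line treated 24 hr; One-Glo luminescence, 30 min RT.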

[12] = biological target: Peroxisome proliferator-activated receptor alpha (Homo sapiens) (UniProt Q07869); test: qHTS assay for small molecule agonists of the peroxisome proliferator-activated receptor alpha (PPARalpha) signaling pathway (AID 651778); settings: PathHunter PPARalpha complementation, chemiluminescence, 6 h; max response: stronger effect = higher value; further: % of control where 0% means no effect
Outline: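 Cells plated at 2,000/well and held overnight at 37 C, 5% CO2, then compound added by pin tool for 6 hr; after PathHunter detection reagent and 60 min at room temperature, chemiluminescence from enzyme complementation was read.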

[13] = qHTS assay for small molecule agonists of the antioxidant response element (ARE) signaling pathway measured by Nrf2-dependant transcriptional activity - cell viability counter screen (AID 720653; active means well fitted curve in the direction sought with a large enough effect in the repeat runs; an effect the other way counts as inactive or inconclusive; further: potency means the concentration at half of the fitted maximal effect; on max response: on the % scale 0 is the no-effect control and ±100 the full control effect); settings: ARE-bla HepG2 viability, CellTiter-Glo ATP luminescence, 16 h; max response: stronger effect = lower value
Outline: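 ARE-bla HepG2 cells (2,000/well) rested 5 hrs at 37C/5% CO2, then exposed to compounds in DMSO for 16 hrs. Viability was read in the same wells as intracellular ATP by luminescence, 30 min at room temperature after reagent addition.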

[14] = Cell Viability - Jurkat (AID 426;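 active means dose-dependent loss of cell ATP signal giving a full or clear fitted curve, ranked by lower potency value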;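 further: potency means the concentration at half of the fitted maximal effect; cells exposed to compound for 40 hours at 37 °C before ATP read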); settings: qHTS
Outline: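 Cells of the human T-cell leukemia line Jurkat (E6-1) are seeded at 5000 per well, treated with compound across a concentration range for 40 hours at 37 °C, then lysed with CellTiter-Glo; luminescence reports ATP.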

[15] = Cell Viability - SK-N-SH (AID 435; calls by dose curve;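 further: potency means the concentration at half of the fitted maximal effect; compound exposure lasted 40 h at 37 °C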); settings: SK-N-SH neuroblastoma cell viability qHTS
Outline: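 Luminescent ATP signal served as the viability read-out after 40 hours of compound treatment of human neuroblastoma SK-N-SH cells. Concentration-response data, scaled between DMSO and 100 uM tamoxifen, gave AC50 values by standard Hill modeling.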

[16] = Cell Viability - Hek293 (AID 427;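 active means compounds whose dose-response curve shows a full or clear partial loss of cell viability, called from curve shape rather than a numeric limit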;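 further: potency means the concentration at half of the fitted maximal effect; cells exposed to compound for 40 hours at 37 °C before reading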); settings: qHTS
Outline: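 Luminescent ATP content (CellTiter-Glo, 20 min at room temperature) was measured after a 40 hr, 37 °C compound exposure of HEK293 cells. AC50 values came from Hill-equation fits of qHTS concentration-response data normalized to DMSO and 100 uM tamoxifen.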

[17] = biological target: Glucocorticoid receptor (Homo sapiens) (UniProt P04150); test: GR-GFP Redistribution (AID 450;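 active means compounds whose dose series gives a full or clear partial fitted curve of increased nuclear translocation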; further: potency means the concentration at half of the fitted maximal effect); settings: U2OS GR-GFP nuclear translocation, laser cytometry, 2 h
[18] = biological target: Alpha-galactosidase (Coffea arabica) (UniProt Q42656); test: Counterscreen for Glucocerebrosidase Inhibitors: qHTS Assay for Coffee Bean alpha-Galactosidase at pH 4.5 (AID 957); settings: purified coffee bean alpha-galactosidase, fluorogenic substrate; series mostly up to 76.9 µM;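 further: plate controls were enzyme alone for no effect and no enzyme for full effect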
Outline: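 Enzyme is added first (2 nM final), then compounds titrated from 0.7 nM to 77 uM, then 80 uM 4-methylumbelliferyl alpha-D-galactopyranoside; after 20 min at room temperature a pH 10 NaOH/glycine stop precedes fluorescence reading at 365/440 nm.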

[19] = biological target: Alpha-galactosidase (Coffea arabica) (UniProt Q42656); test: Counterscreen for Glucocerebrosidase Inhibitors: qHTS Assay for Coffee Bean alpha-Galactosidase at pH 5.9 (AID 998); settings: coffee bean alpha-galactosidase enzyme assay; series mostly up to 76.9 µM;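 further: plate controls were uninhibited enzyme for no effect and no-enzyme basal signal for full effect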
Outline: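 In 50 mM citric acid pH 5.9 with 0.005% Tween-20, coffee bean enzyme hydrolyses 80 uM 4-MU alpha-D-galactopyranoside over 20 min at RT. Activity is normalized to controls; AC50 comes from Hill-modelled concentration-response data.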

Chain of Peroxisome proliferator-activated receptor alpha (Homo sapiens) (Q07869 whole entry, looked up): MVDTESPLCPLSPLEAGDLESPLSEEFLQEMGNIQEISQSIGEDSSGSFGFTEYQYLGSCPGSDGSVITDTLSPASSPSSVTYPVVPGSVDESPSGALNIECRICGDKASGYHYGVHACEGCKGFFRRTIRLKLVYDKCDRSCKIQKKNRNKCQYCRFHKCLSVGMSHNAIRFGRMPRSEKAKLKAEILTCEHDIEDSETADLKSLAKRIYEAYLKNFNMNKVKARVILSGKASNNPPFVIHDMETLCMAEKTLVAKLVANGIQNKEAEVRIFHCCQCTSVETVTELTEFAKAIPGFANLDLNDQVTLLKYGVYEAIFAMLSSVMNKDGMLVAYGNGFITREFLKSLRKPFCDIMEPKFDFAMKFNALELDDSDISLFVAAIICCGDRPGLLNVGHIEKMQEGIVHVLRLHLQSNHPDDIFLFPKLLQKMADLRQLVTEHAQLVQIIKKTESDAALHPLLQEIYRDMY
Chain of Glucocorticoid receptor (Homo sapiens) (P04150 whole entry, looked up): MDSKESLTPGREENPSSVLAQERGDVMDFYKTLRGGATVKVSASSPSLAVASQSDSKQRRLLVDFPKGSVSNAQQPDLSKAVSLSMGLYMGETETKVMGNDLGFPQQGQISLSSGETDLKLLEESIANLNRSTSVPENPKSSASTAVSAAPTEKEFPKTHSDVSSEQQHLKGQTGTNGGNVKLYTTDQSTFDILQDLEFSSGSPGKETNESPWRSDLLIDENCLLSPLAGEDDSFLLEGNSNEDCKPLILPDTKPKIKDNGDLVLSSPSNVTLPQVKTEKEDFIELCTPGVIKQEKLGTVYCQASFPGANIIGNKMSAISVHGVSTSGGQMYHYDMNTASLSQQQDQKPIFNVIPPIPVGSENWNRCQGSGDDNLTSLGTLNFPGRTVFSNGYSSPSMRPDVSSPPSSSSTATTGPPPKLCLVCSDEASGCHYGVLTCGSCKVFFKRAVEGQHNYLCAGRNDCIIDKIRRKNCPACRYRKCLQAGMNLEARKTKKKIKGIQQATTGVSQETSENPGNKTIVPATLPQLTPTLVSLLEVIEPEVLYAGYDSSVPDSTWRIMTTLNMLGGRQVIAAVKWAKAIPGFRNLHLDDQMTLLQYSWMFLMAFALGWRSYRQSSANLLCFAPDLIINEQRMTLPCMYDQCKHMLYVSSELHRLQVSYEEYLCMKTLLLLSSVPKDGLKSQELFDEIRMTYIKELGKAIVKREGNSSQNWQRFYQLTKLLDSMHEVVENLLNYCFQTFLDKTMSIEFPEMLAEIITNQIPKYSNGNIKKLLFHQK
Chain of Alpha-galactosidase (Coffea arabica) (Q42656 whole entry, looked up): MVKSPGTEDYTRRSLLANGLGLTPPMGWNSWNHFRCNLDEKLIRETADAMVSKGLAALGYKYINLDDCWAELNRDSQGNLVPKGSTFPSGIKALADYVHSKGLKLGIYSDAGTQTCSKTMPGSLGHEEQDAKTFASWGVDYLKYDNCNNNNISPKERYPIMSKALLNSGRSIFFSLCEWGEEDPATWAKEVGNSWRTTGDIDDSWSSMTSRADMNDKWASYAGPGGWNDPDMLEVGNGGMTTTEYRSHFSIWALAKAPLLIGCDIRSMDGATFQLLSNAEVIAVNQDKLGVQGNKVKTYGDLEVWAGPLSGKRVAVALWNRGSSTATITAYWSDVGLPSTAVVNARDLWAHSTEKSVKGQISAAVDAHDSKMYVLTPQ

CC(=O)[O-].CC(=O)[O-].O.O.[Cd+2]
inactive: Potency [1] > 92 µM | Potency [2] > 92 µM | outcome [3] | outcome [5] | outcome [6] | caspase-3 activation [7] -14.3% [at 91.7 µM, primary cells freshly taken from rat, solvent-only wells 0%, staurosporine 100%] | Potency [8] | Potency [9] | activation [11] 1.94% | max response [12] -7.81%
active: Potency [4] 25.1 µM [primary cells of rat origin] | Potency [10] 50.1 µM | Potency [13] 10 µM

Oc1c(Br)c(Br)c(Br)c(Br)c1Br
active: Potency [14] 39.1 µM
inactive: Potency [1] > 92 µM | Potency [2] > 92 µM | Potency [15] 57 µM | Potency [4] | outcome [5] | outcome [6] | caspase-3 activation [7] 1.89% | Potency [8] | Potency [9] | Potency [10] | activation [11] 0.143% | max response [12] 10% | max response [13] -1.75%

CCCCCCCCn1sccc1=O
active: Potency [14] 7.52 µM | Potency [16] 35.3 µM | Potency [2] 10.7 µM | Potency [15] 14.2 µM | Potency [4] 12.6 µM | Potency [8] 15.8 µM | Potency [9] 6.31 µM | Potency [10] 7.94 µM | Potency [13] 50.1 µM
inactive: Potency [1] > 92 µM | outcome [3] | outcome [5] | outcome [6] | caspase-3 activation [7] -21.1% | activation [11] 1.42% and -3.52% | max response [12] -5.93% and -2.13%

Oc1cc2c(cc1O)[C@H]1c3ccccc3CN[C@@H]1CC2
inactive: Potency [17] > 46 µM | outcome [3] | outcome [18] | outcome [19]

C(=NC1CCCCC1)=NC1CCCCC1
inactive: Potency [1] > 92 µM | Potency [2] > 92 µM | outcome [3] | Potency [4] | outcome [5] | outcome [6] | caspase-3 activation [7] 5.14% | Potency [8] | Potency [9] | activation [11] 2.78% and 1.69% | max response [12] -9.68% and -4.28%
active: Potency [10] 50.1 µM | Potency [13] 7.94 µM

c1ccc2cc3c(cc2c1)-c1cccc2cccc-3c12
inactive: Potency [1] > 92 µM | Potency [14] > 92 µM | Potency [16] > 92 µM | Potency [2] > 92 µM | Potency [15] > 92 µM | Potency [4] | outcome [5] | outcome [6] | caspase-3 activation [7] -4.56% | Potency [8] | Potency [9] | Potency [10] | max response [12] 13.7% and 0.159% | max response [13] -11.7% and -17%
active: Potency [11] 2.82 µM and 2.51 µM

O=[N+]([O-])c1ccccc1Cl
inactive: Potency [1] > 92 µM | Potency [14] > 92 µM | Potency [16] > 92 µM | Potency [2] > 92 µM | Potency [15] > 92 µM | activation [11] -0.478% and -0.511% | max response [13] 10.4% and -3.52%

Clc1ccc(C(c2ccc(Cl)cc2)C(Cl)Cl)cc1
active: Potency [1] 55 µM | Potency [16] 45.4 µM | Potency [2] 45.4 µM | Potency [15] 43.5 µM | activity change, negative = cytotoxicity [4] -88.1% | caspase-3 activation [7] 152%
inactive: Potency [8] | Potency [9] | Potency [10] | activation [11] 0.923% and 0.102% | max response [12] 16.9% | max response [13] -1.77% and -12.4%

Cc1c(N=Cc2c(O)n(CCc3ccc(F)cc3)c(=O)[nH]c2=O)c(=O)n(-c2ccccc2)n1C
inactive: Potency [17] > 20.6 µM

N#CSCSC#N
active: Potency [1] 14.4 µM | Potency [14] 3.31 µM | Potency [16] 34.5 µM | Potency [2] 41.4 µM | Potency [15] 14 µM | Potency [4] 5.01 µM | Potency [8] 39.8 µM | Potency [9] 10 µM | Potency [10] 7.94 µM | Potency [13] 44.7 µM and 39.8 µM
inactive: outcome [3] | outcome [5] | outcome [6] | caspase-3 activation [7] -11.6% | activation [11] 3.48% and -14.5% | max response [12] -10% and -5.06%
